Data reported in the supplement of paper PMC6897291.
Structures can show the parent of a compound that is named as a salt.

System: U-2932
Experiment: growth inhibition by drug alone (1 - RLU/untreated control) (fraction); higher = stronger inhibition
Settings: 177Lu-lilotomab satetraxetan 0 ug/ml
Protocol: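 U-2932 ABC-DLBCL cells were pretreated or not for 18 h with 1 ug/ml 177Lu-lilotomab satetraxetan (600 MBq/mg), washed and seeded (3000 cells/well) on 384-well plates pre-printed with the Selleck Cambridge Cancer Compound library. Viability was read by RealTime-Glo luminescence on days 3-6 after seeding. Effect = 1 - RLU/mean RLU of the 48 untreated no-drug control wells per plate; Bliss score = (M-E)/(1-Fa), with E the expected Bliss-additive effect.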

| Compound | growth inhibition by drug alone (10 nM, time (day): 3) | growth inhibition by drug alone (10 nM, time (day): 4) | growth inhibition by drug alone (10 nM, time (day): 5) | growth inhibition by drug alone (10 nM, time (day): 6) | growth inhibition by drug alone (1000 nM, time (day): 3) | growth inhibition by drug alone (1000 nM, time (day): 4) | growth inhibition by drug alone (1000 nM, time (day): 5) | growth inhibition by drug alone (1000 nM, time (day): 6) |
| --- | --- | --- | --- | --- | --- | --- | --- | --- |
| CCOC(=O)[C@@H](C)Oc1cccc2c(=O)n(CC(=O)Nc3ccc4c(c3)OCCO4)ccc12 | -0.0226 | -0.00751 | 0.0431 | 0.176 | -0.114 | -0.0578 | -0.0945 | -0.15 |
| N#CCNC(=O)c1ccc(-c2ccnc(Nc3ccc(N4CCOCC4)cc3)n2)cc1 | -0.0265 | -0.0512 | -0.0373 | 0.104 | -0.161 | -0.159 | -0.134 | 0.0156 |
| Clc1ccc(Nc2nnc(Cc3ccncc3)c3ccccc23)cc1 [Vatalanib dihydrochloride (PTK787)] | 0.0493 | 0.0329 | -0.0325 | -0.0722 | 0.00749 | 0.0478 | -0.0105 | -0.12 |
| CCN(CC)CCNC(=O)c1c(C)[nH]c(/C=C2\C(=O)Nc3ccc(F)cc32)c1C [Sunitinib Malate (Sutent)] | 0.0107 | 0.0161 | -0.0625 | -0.274 | -0.0117 | -0.00484 | -0.0741 | -0.207 |
| CC1(CN2CCC(n3c(=O)[nH]c4ccccc43)CC2)OCc2ccccc2-n2cccc21 (stereo not given) | -0.00689 | -0.027 | -0.0586 | -0.0906 | -0.241 | -0.0399 | -0.126 | -0.115 |
